The results in this text go back to PubChem BioAssay (NCI).

The panel holds about 79,000 compounds, 15% with a hit somewhere; the sample as a whole holds those more often. Calls of active or inactive are those of the source. Rule as the data show it: active = growth inhibition above about 70%; inactive = the rest.

The test in a line: NCI Yeast Anticancer Drug Screen. Data for the sgs1 strain (AID 173).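 Also: 0% = growth of vehicle-only control cultures.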 As to conditions: S. cerevisiae sgs1 mutant, at 100.0 µM, active compounds read high. The procedure, abridged:
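Yeast mutant strains carrying defined defects in DNA damage repair or cell cycle control were exposed to test compounds. Growth inhibition was scored against vehicle-treated controls.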
For the molecule `CS(=O)(=O)SCc1ccc([N+](=O)[O-])cc1`, the growth inhibition was 97% (active).

Regarding `Cc1csc(=S)n1OC(=O)NC1CCCCC1`, the growth inhibition is 99% (active). For `CCOc1ccc(NC(=O)C2=C(C)NC(C)=C(C(=O)Nc3ccc(OCC)cc3)C2c2cccc([N+](=O)[O-])c2)cc1` the value was 84% (active); for `CC(C)(C)N=C(NO)c1ccccc1`, 76% (active). The result for `CCCCC/C(=C(\C#N)C(=O)OCC)c1ccccc1` reads 17% (inactive); that for `O=C(NCCCl)Sc1ccc(Cl)cc1`, 90% (active). The result for `O=C1Nc2ccc(Br)cc2C1=Nc1ccc2c(c1)OCO2` reads -27% (inactive); that for `CCC(C)OC(=O)Nc1ccc(C)c(NC(=O)OC(C)CC)c1` (stereo not drawn), 96% (active); that for `O=C(O)c1cc2ccc(Cl)cc2c(O)c1C1=CCCCC1`, 88% (active). As for `CN(C)Cc1cc(N=Nc2ccc(Cl)cc2)ccc1OC(=O)c1ccccc1`, the growth inhibition is 74% (active). The result for `CN1CCN(C(=O)/C=C/C(=O)c2ccccc2)CC1` reads 95% (active); that for `CCCC/C=C/C(C)(C(=O)OCC)C(=O)OCC`, 38% (inactive). The result for `Cc1nc(-c2cc3cc([N+](=O)[O-])ccc3oc2=O)cs1` reads 99% (active). In the case of `Cc1nc2ccccc2nc1NNc1ccccc1`, the growth inhibition was 24% (inactive). The result for `CN(C)[C@@H]1C(=O)C(C(N)=O)=C(O)[C@@]2(O)C(=O)C3=C(O)c4c(O)cccc4C[C@H]3C[C@@H]12` reads 99% (active); that for `COc1ccc(NC(=O)CC2SC(=Nc3ccccc3C)NC2=O)c([N+](=O)[O-])c1` (stereo not drawn), 99% (active). For `COc1cc(O)c2c(c1O)C(=O)c1cc(C)ncc1C2=O` the value was 84% (active); for `CSc1nnc(SC)nn1`, 98% (active).
